This is a sample that favours compounds with a hit; in the whole collection about 12% have one here.
Sfp PPTase inh – qHTS Assay for Inhibitors of Bacillus subtilis Sfp phosphopantetheinyl transferase (PPTase) | 4'-phosphopantetheinyl transferase ffp (Bacillus subtilis), Q9F4F7 | Biochemical Sfp PPTase activity, qHTS | Potency, µM, for inactives: largest response in the series, negative = inhibition, most hits filed as inhibitors | 310,000 tested, 3.5% active | AID 1490, 2009;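 also: the enzyme is Sfp with the accession as filed and its product quenches rhodamine fluorescence; 0% = enzyme reaction without inhibitor and -100% = no enzyme wells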
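After 15 min at room temperature with compound, 15 nM Sfp received 5 uM rhodamine-CoA plus 12.5 uM BHQ-2-ybbR (50 mM Hepes pH 7.6, 10 mM MgCl2). Rate came from the fluorescence difference over 30 min, ex 525/em 598 nm.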
BAZ2B block – qHTS Assay for Inhibitors of BAZ2B; Bromodomain adjacent to zinc finger domain protein 2B (Homo sapiens), Q9UIF8; AlphaScreen BAZ2B-H3K14Ac peptide displacement; Potency, µM (top dose mostly 114 µM), for the others: at the highest dose activity change, negative = inhibition, actives largely listed as inhibitors; 360,000 tested, 4.4% active; also: % is scaled to controls: 0 for no effect and ±100 for the full control effect; nearly all actives have a fitted effect of over 60% in size
Target sequence (Q9UIF8 whole entry, looked up, the tested form may be a part): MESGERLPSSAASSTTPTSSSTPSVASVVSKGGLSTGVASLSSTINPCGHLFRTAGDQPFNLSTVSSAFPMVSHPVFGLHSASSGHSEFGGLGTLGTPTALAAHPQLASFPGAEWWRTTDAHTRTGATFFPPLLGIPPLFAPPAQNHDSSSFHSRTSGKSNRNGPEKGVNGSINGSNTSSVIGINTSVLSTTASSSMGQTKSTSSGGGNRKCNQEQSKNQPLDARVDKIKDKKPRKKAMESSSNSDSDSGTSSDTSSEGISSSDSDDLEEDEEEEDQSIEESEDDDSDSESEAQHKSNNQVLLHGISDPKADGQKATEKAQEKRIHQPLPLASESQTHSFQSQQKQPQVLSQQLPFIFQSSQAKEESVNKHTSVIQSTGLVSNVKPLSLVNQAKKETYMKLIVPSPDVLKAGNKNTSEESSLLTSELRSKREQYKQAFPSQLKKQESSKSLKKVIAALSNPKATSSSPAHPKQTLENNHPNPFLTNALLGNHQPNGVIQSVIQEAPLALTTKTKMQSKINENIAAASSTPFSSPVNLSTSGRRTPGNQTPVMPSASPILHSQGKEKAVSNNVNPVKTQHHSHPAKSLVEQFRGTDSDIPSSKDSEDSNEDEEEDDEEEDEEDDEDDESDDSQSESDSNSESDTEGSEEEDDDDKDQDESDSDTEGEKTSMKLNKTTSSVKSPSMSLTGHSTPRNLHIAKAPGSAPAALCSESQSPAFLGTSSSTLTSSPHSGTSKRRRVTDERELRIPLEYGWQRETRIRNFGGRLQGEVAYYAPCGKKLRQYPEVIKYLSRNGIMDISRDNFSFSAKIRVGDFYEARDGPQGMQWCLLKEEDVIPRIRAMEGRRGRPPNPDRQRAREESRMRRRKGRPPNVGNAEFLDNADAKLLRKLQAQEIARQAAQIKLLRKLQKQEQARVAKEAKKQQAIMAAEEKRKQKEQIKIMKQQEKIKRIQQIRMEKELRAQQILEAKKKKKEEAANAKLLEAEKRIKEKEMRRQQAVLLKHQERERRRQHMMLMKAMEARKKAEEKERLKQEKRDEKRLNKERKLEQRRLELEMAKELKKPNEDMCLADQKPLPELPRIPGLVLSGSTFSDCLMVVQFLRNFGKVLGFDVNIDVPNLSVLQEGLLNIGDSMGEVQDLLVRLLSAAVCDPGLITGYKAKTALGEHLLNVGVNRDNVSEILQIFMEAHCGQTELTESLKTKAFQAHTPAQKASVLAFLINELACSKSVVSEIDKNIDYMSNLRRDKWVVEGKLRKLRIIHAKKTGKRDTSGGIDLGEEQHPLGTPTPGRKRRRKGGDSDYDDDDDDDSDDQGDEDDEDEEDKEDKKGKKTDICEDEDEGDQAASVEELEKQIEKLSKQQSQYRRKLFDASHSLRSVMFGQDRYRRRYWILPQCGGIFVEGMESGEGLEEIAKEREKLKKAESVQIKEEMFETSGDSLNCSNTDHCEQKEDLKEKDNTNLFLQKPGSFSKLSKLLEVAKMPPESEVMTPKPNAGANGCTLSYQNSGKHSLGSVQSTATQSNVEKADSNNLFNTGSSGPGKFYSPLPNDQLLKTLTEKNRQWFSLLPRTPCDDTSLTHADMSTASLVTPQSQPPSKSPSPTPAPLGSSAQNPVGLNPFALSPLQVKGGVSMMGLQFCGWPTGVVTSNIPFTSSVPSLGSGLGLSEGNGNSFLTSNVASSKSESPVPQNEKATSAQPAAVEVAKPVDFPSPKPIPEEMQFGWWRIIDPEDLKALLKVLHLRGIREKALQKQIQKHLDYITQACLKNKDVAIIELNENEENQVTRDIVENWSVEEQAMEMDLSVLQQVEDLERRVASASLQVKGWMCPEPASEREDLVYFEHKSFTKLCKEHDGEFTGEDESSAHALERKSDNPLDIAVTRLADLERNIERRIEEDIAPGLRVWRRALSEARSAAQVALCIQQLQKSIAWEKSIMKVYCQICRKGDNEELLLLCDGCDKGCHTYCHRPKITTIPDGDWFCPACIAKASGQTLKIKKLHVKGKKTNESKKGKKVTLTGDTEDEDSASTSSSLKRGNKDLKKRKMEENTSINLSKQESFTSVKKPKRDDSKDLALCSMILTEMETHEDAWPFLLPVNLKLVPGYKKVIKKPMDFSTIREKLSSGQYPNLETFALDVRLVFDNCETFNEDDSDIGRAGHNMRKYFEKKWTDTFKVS
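Protein-peptide AlphaScreen: BAZ2B 50 nM, b-H3K14Ac 50 nM, 1x PBS pH 7.4 + 0.01% Tween-20. Preincubation 30 min RT; cpd 30 min RT (top 110 uM); beads 20 min RT, light-protected.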
PLK1 PBD block – qHTS for Inhibitors of PLK1-PDB (polo-like kinase 1 - polo-box domain): Primary Screen; Potency, µM, for inactives: max response, negative = inhibition, hits mostly inhibitors; Plk1 PBD binding of FITC phosphopeptide, fluorescence polarization; 360,000 tested, 2.8% active; also: series mostly up to about 57 µM; % is scaled to controls: 0 for no effect and ±100 for the full control effect; nearly all actives have a fitted effect of over 65% in size
HP1b chromo inh – HTS for Inhibitors of HP1-beta Chromodomain Interactions with Methylated Histone Tails; Chromobox protein homolog 1 (Homo sapiens), P83916; AlphaScreen HP1-beta / biotin-H3K9me3 peptide binding; 390,000 tested, 0.56% active; Potency, µM (top dose mostly 114 µM), for the others: at the top dose activity change, negative = inhibition, hits mostly inhibitors; also: nearly all actives have a fitted effect of over 70% in size
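Compound inhibition of the preformed complex between 50 nM HP1-beta and 50 nM biotinylated H3K9me3 peptide was read by AlphaScreen. Buffer was PBS pH 7.4 with 0.01% Tween-20. Incubations ran 30 min at room temperature, with 10 ug/mL donor/acceptor beads.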
G9a inh – qHTS Assay for Inhibitors of Histone Lysine Methyltransferase G9a; Histone-lysine N-methyltransferase EHMT2 (Homo sapiens), Q96KQ7; G9a H3K9 monomethylation, AlphaScreen, 2 h; Potency, µM (series often up to 102 µM), without a hit: top-dose activity, negative = inhibition, most hits filed as inhibitors; 350,000 tested, 8.8% active; AID 504332, 2011; also: % is scaled to controls: 0 for no effect and ±100 for the full control effect; nearly all actives have a fitted effect of over 75% in size
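Using a bead-based AlphaScreen, monomethylated H3K9 product from 2 h room-temperature reactions (G9a 20 nM, peptide 500 nM, SAM 20 uM) was detected with 0.5 ug/mL rabbit anti-H3K9me1 antibody.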
JMJD2A Tudor – qHTS Assay for Inhibitors of JMJD2A-Tudor Domain. AID 504339, 2011. 390,000 tested, 4.4% active. AlphaScreen JMJD2A-Tudor / H3K4me3 peptide binding. Potency, µM (doses to about 114 µM), without a hit: top-dose activity change, negative = inhibition, hits mostly inhibitors. Lysine-specific demethylase 4A (Homo sapiens), O75164; also: % is scaled to controls: 0 for no effect and ±100 for the full control effect; nearly all actives have a fitted effect of over 50% in size
The depositor's hits bear a star; ? = inconclusive; . = not tested or not shown; [ ] = remark or other dose. Calls follow the shape of the dose curve; as a rule, active = well fitted curve in the direction sought with a large enough effect; inconclusive = small, poorly fitted or top-dose-only effect, or another doubt; inactive = no such curve, though single readings can be large; an effect the other way counts as inactive or inconclusive. Potency is read from the fitted curve at half-maximal effect.

SMILES	Sfp PPTase inh	BAZ2B block	PLK1 PBD block	HP1b chromo inh	G9a inh	JMJD2A Tudor
O=C(Nc1ccc(O)cc1)/C(=C\C=C\c1ccccc1)NC(=O)c1ccccc1	19.1%	?	-15.5%	1.8%	?	-34.7%
O=C(O)c1ccccc1C(=O)N1CCN(Cc2ccc3c(c2)OCO3)CC1	10.8%	-2.0%	-0.1%	18.3%	3.8%	-10.3%
CCOc1ccc(-c2cnc(NCc3cccc(Cl)c3)n2C)cc1	.	?	.	?	7.94µM*	20µM*
COc1ccc(Nc2nc(NCc3ccco3)nc(N/N=C/c3ccccc3F)n2)cc1	17.8%	?	-3.1%	?	10.2%[59 µM]	50.1µM*
O=C(O)CCCC(=O)Nc1nc2n(n1)C(c1ccc(F)cc1)CC(c1ccc(Cl)cc1)N2 (stereo not given)	-4.0%	50.1µM*	-6.7%	37.1%	-43.7%[12.7 µM]	?
CC(C)=CCC1=C(OCC(=O)O)C(=O)c2ccccc2C1=O	?	-29.2%	29.9µM*	8.6%	?	-30.9%
N#Cc1c(C#N)c(SSc2c(C#N)c(C#N)c(N)n2-c2ccccc2)n(-c2ccccc2)c1N	.	.	2.67µM*	?	.	0.794µM*
O=C(c1ccco1)N1CCC2(CCCN(c3ccccn3)C2)CC1	-1.0%	.	.	.	3.1%[12.7 µM]	.
O=C(Nc1ncc(S(=O)(=O)c2ccc([N+](=O)[O-])cc2)s1)c1ccc2ccccc2c1	?	-26.0%	0.0%	20.2%	20.4%[59 µM]	-17.6%
Fc1ccc(/C=N/n2c(-c3cccs3)n[nH]c2=S)cc1	50.1µM*	-34.6%	?	-25.3%	1.12µM*	31.6µM*
COc1cc(/C=C(\C#N)c2nc3ccccc3s2)cc([N+](=O)[O-])c1O	-29.1%	12.6µM*	21.2µM*	20µM*	15.8µM*	11.2µM*
O=C(COC(=O)c1ccccc1OC(F)F)Nc1ccc2[nH]c(=O)[nH]c2c1	.	-5.6%	-10.3%	10.9%	39.8µM*	-19.2%
Cc1ccc(Cl)cc1-n1c(CCC(=O)O)ccc1-c1cccs1	.	?	.	-0.1%	11.2µM*	?
CC(C)CC(=O)N1CCN(c2ccc([N+](=O)[O-])cc2Cl)CC1	15.8%	-4.2%	26.7µM*	-7.6%	-2.1%[59 µM]	-31.6%
O=C(Nc1cccc(-c2nc3cccnc3s2)c1)c1cccc(Br)c1	.	-17.6%	.	7.0%	17.8µM*	-28.5%
CC(c1nnc(SCC(=O)c2c(N)n(C3CC3)c(=O)[nH]c2=O)n1-c1ccc(F)cc1)N(C)C (stereo not given)	.	-19.0%	-17.3%	24.8%	-17.0%[59 µM]	-5.4%
CCc1ccccc1NC(=O)c1sc2nc(C)cc(C)c2c1N	15.8%	18.1%	23.8µM*	27.0%	-4.3%	?
Cc1ccccc1NS(=O)(=O)c1cc(C(=O)NCc2ccncc2)ccc1Cl	6.6%	-23.5%	-6.3%	42.2%	44.7µM*	-5.1%
CCOC(=O)CSC1=C(C#N)C(c2ccc3c(c2)OCO3)CC(=O)N1 (stereo not given)	-5.6%	-0.5%	-17.0%	32.6%	-20.3%[59 µM]	4.6%[11.4 µM]
O=[N+]([O-])c1ccc(-c2cc(-c3ccncc3)nc3ccc4ccccc4c23)cc1	-4.2%	?	-8.0%	2.0%	44.7µM*	-21.5%
CNC(=O)CSc1nc2ccccc2c(=O)n1-c1cc(OC)ccc1OC	5.2%	-5.0%	0.7%	38.2%	23.4%[59 µM]	1.4%
O=C(Nc1ccc2c(c1)OCO2)c1ccc(N2CCCC2)c([N+](=O)[O-])c1	-3.0%	35.5µM*	-15.9%	?	10µM*	?
CS(=O)(=O)c1nc(S(=O)(=O)c2ccc(Cl)cc2)c(NCc2ccccn2)s1	8.5%	15.0%	-8.2%	26.2%	39.8µM*	-16.2%
CCOCCOc1cc(NCc2ccccc2)c2ncn(C(C)C)c2c1	.	.	0.8%	14.1µM*	.	10µM*
N=C1CCCN1c1ccccc1O	13.2%	0.4%	0.6%	64.2%	.	-10.3%[11.4 µM]
COCCNC(=O)c1ccccc1N(Cc1ccccc1)S(=O)(=O)c1ccccc1	.	.	-10.2%	32.9%	.	-27.9%
CCOC(=O)N1CCN(C(=O)CSc2nnc(Cc3cccn3C)n2CCc2ccccc2)CC1	0.8%	-38.3%	-10.3%	-0.5%	?	-27.8%
CC(=O)Nc1ccc(NC(=O)CCc2ccc(C)o2)cc1	7.0%	-19.5%	0.4%	21.4%	19.0%	-6.8%

Source: PubChem
